Test results taken from PubChem BioAssay (NCI).
This is part of a sample that, as a whole, favours compounds with a hit. Of some 83,000 tested, about 20% had one in any assay.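 Activity criterion: percent growth below 10, measured after cells in 96-well plates were exposed to a single compound concentration for 48 hours.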 Values without a mark were called inactive. Calls of active or inactive are those of the source.

Legend:
Assay in all cases: NCI-60 one-dose screen, 48 h (100 = growth as untreated, 0 = no growth, -100 = all killed)
Settings in all cases: 10 µM unless noted
EKVX NSCLC = system: EKVX NSCLC
SN12C renal = system: SN12C renal
UO-31 renal = system: UO-31 renal
TK-10 renal = system: TK-10 renal
ACHN renal = system: ACHN renal
CAKI-1 renal = system: CAKI-1 renal
A498 renal = system: A498 renal
CCRF-CEM leukemia = system: CCRF-CEM leukemia
MOLT-4 leukemia = system: MOLT-4 leukemia
SR leukemia = system: SR leukemia

SMILES	growth (EKVX NSCLC)	growth (SN12C renal)	growth (UO-31 renal)	growth (TK-10 renal)	growth (ACHN renal)	growth (CAKI-1 renal)	growth (A498 renal)	growth (CCRF-CEM leukemia)	growth (MOLT-4 leukemia)	growth (SR leukemia)
O=C1c2c(c3c4cccnc4[nH]c3c3ccc4ccccc4c23)C(=O)N1CCO	108%	84.4%	56.1%	127%	48.3%	42.6%	57%	42.8%	31.7%	9.85% (active)
O=C1Nc2ccccc2Oc2ccc(S(=O)(=O)CC3CO3)cc21 (stereo not given)	75.2%	71.5%	65.9%	91.6%	46.4%	44.1%	102%	25.7%	42.8%	0.309% (active)
CCCCN1C(=O)/C(=c2\sc3n(c2=O)C2C(NN=3)N(CC)C(=O)N2CC)c2cc(Cl)ccc21 (stereo not given)	80.7%	82%	63%	132%	64.5%	50.7%	27.6%	72.2%	74.5%	14.1%
CC(C)(C)Nc1nc2c(OCCc3ccccc3)cccn2c1-c1cccc(F)c1	5.55% (active)	6.27% (active)	-11% (active)	-6.22% (active)	5.29% (active)	-11.5% (active)	-18.9% (active)	3.62% (active)	-0.489% (active)	-0.873% (active)
C=CCSc1ccc2c(c1)C(N1CCNCC1)=Nc1ccccc1O2	79.7% [8.25 µM]	77.3% [8.25 µM]	62.1% [8.25 µM]	85% [8.25 µM]	70.3% [8.25 µM]	58.8% [8.25 µM]	75.1% [8.25 µM]	66.6% [8.25 µM]	49.9% [8.25 µM]	14.4% [8.25 µM]
Cc1cccc(/C=C/c2nn3c(-c4ccco4)nnc3s2)c1	81.3%	94.8%	83.7%	101%	102%	91.4%	77.5%	99.4%	104%	79%
CC(=O)Nc1cc(F)cc(-c2ccc3[nH]cc(-c4ccccc4)c3n2)c1	43.7%	32.7%	10.1%	48.6%	15.9%	-37.1% (active)	-20.1% (active)	16.9%	9.24% (active)	-1.91% (active)
CCN1C(=S)N(CC)C2C1N=C(SC)N2/N=C/C=C/c1ccccc1[N+](=O)[O-] (stereo not given)	93.6%	91.8%	94.8%	125%	78.1%	76.5%	111%	93.1%	82.1%	75%
CCOc1ccc([C@H]2C(C(=O)c3ccc(Cl)cc3)C3(N[C@@H]2c2ccccc2)C(=O)Nc2ccc(Br)cc23)cc1 (stereo not given in full)	33.6%	6.51% (active)	32.7%	53.4%	10.7%	31.8%	46.7%	34.9%	2.38% (active)	-24% (active)
C/C(=C(/c1ccc(Cl)cc1)c1ccc(OCCN)cc1)c1ccc(C)cc1	98.8%	95.7%	83.2%	116%	96.6%	86.6%	97.4%	98.9%	96.4%	88.6%
CN(C)c1ccc(-c2c(NC(C)(C)C)nc3c(OCCc4ccccc4)cccn23)cc1	8.16% (active)	12.5%	4.11% (active)	52.1%	17.7%	11.7%	24.5%	5.5% (active)	1.16% (active)	-0.837% (active)
CCCC(=O)NC(c1cccnc1)c1cc(C)c2cccnc2c1O (stereo not given)	31.5%	45.7%	26.6%	45.5%	20.2%	28%	63.1%	20.7%	18.8%	22.3%
Cn1cc(-c2cc(N)n3nc(-c4cn(C)c5ccc(Cl)cc45)cc3n2)c2cc(Cl)ccc21	94.9%	85%	100%	116%	102%	83.2%	73.1%	24.8%	51%	5.66% (active)
Cc1cc(=O)oc2cc(OCCCOc3ccc(/C=C/C(=O)Nc4ccc(Cl)cc4)cc3)ccc12	98.5%	84.4%	61.5%	118%	45.3%	59.6%	57.7%	68.2%	87.3%	37.7%
O=C(CSc1nc2sc3c(c2c(=O)n1-c1ccc(Cl)cc1)CCCC3)NNC(=O)Nc1ccc(Cl)c(C(F)(F)F)c1	41%	32.3%	30.4%	38.3%	13.3%	34.6%	-15.5% (active)	13.5%	6.67% (active)	8.77% (active)
COc1ccc2[nH]cc(-c3cc(N)n4nc(-c5c[nH]c6ccc(OC)cc56)cc4n3)c2c1	80.1%	-64% (active)	-22.8% (active)	16.5%	-31.9% (active)	-52.1% (active)	83.1%	0.363% (active)	-2.24% (active)	-23.6% (active)
CNC(=O)c1cc(-c2ccc(NC(=O)Nc3ccc(N4CCN(C)CC4)c(C(F)(F)F)c3)cc2)nc2cccnc12	-74% (active)	-73.4% (active)	-81% (active)	-89.1% (active)	-94.6% (active)	-80.4% (active)	40.9%	-15.1% (active)	-30.5% (active)	-45.4% (active)
CC(C)(C)Nc1nc2c(OCCc3ccccc3)cccn2c1-c1ccc(O)cc1	38.9%	64.3%	57.3%	113%	65.1%	80.1%	103%	38.5%	22.7%	32.5%
CCN1CCN(/C(=N\c2sc(-c3ccccc3)nc2-c2ccccc2)c2ccccc2)CC1	78.8%	76.2%	64.5%	94.1%	88.8%	65.3%	113%	68.1%	60.7%	52.8%
O=C(NNc1nc2cc(F)ccc2n2c(CN3CC4(COC4)C3)ccc12)c1cnccn1	17.6%	22.4%	13.7%	38.9%	13.7%	19.3%	-6.2% (active)	4.02% (active)	6.4% (active)	0.659% (active)
CCOC(=O)c1csc(NC(=O)CSc2nc3sc4c(c3c(=O)n2-c2ccc(Cl)cc2)CCCC4)n1	90.6%	94.9%	77.2%	125%	102%	92%	88.1%	100%	81.1%	95.9%
COc1ccc(NC2=C(Cl)C(=O)C(C)=C(C)C2=O)cc1OC	74.3%	88.9%	90.3%	170%	91.4%	89.4%	93.2%	15.3%	40.1%	84.5%
Cc1nc(-c2cc3ccccc3oc2=O)ccc1C(=O)/C=C/c1ccc(Cl)c(Cl)c1	92.1%	99.8%	89.4%	117%	93.1%	95.7%	93.8%	104%	102%	94.9%
CCN1C(=S)N(c2ccccc2)C2NC(=O)N(/N=C/C=C/c3ccccc3OC)C21 (stereo not given)	89.7%	87.5%	90.4%	105%	80.1%	72.6%	95%	92.3%	101%	40.9%
NS(=O)(=O)c1ccc(Nc2nc(SCC(=O)c3ccc(Cl)cc3)nc3ccccc23)cc1	90.6%	88.1%	82.3%	153%	89%	74.5%	74.8%	92.4%	91.3%	79.6%
CSc1ccc2c(c1)N(C(=O)/C(C#N)=C/c1c[nH]c3ccccc13)c1ccccc1S2	34.8%	33.9%	50.4%	71.3%	39.9%	38.5%	10.8%	19%	30.5%	34.4%
